Experimental data reported in PubChem BioAssay.
Activity calls are given as the source filed them.

Assays:
[1] = binders of probe aFSTL3 on microarray, primary screen, stem cell growth factor project, biochemical, small-molecule microarray, fluorescence 635/667 (AID 1064); conditions: higher = more signal;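 further: measures binding of the biotinylated anti-FSTL3 antibody to printed compounds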
[2] = binders from COS7 lysate, DM2A8 probe, primary screen, torsin A project, cell lysate, small-molecule microarray, fluorescence 635/667 (AID 1065); conditions: higher = more signal, COS7 lysate expressing mutant human TOR1A
[3] = binders of probe aFGF2 on microarray, primary screen, stem cell growth factor project, biochemical, small-molecule microarray, fluorescence 635/667 (AID 1067); conditions: higher = more signal;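 further: measures binding of biotinylated aFGF2 protein to printed compounds on slides; z-score merges feature fluorescence and signal-to-noise across triplicate slides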
[4] = binders of probe aFGF10 on microarray, primary screen, stem cell growth factor project, biochemical, small-molecule microarray, fluorescence 635/667 (AID 1071); conditions: higher = more signal;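 further: score merges 667 nm spot intensity and signal to noise from triplicate slides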
[5] = biological target: Neurogenic locus notch homolog protein 2 (Homo sapiens) (UniProt Q04721); experiment: Notch2 binders on small-molecule microarrays, primary screen, biochemical, small-molecule microarray, 635 nm fluorescence, stem cell growth factors (AID 1073); conditions: Notch2 binding, higher = more signal
[6] = biological target: Pro-neuregulin-1, membrane-bound isoform (Homo sapiens) (UniProt Q02297); experiment: NRG1 binders on small-molecule microarrays, primary screen, psychiatric disease protein project, biochemical, small-molecule microarray, fluorescence 635/667 (AID 1075); conditions: NRG1 binding, 635 nm fluorescence, higher = more signal;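 further: score combines 667 nm spot fluorescence with signal to noise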
[7] = test system: Neuregulin-1 EGF-like domain; experiment: binders of neuregulin-1 EGF-like domain, primary screen, biochemical, small-molecule microarray, 635 nm fluorescence (AID 1081); conditions: small-molecule microarray binding, higher = more signal;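 further: binding of the protein to compounds printed on small-molecule microarray slides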
[8] = FRG1 promoter luciferase signal modulators, primary screen, FRG1 inhibition for FSHD, cell-based, C2C12 myotubes, firefly/Renilla luciferase, luminescence (AID 1084); conditions: higher = more signal, called active from +8 up or from −8 down
[9] = binders of probe aFST on microarray, primary screen, stem cell growth factor project, biochemical, small-molecule microarray, fluorescence 635/667 (AID 1086); conditions: higher = more signal;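 further: score merges 667 nm fluorescence with signal-to-noise of each printed compound spot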
[10] = binders of probe aHhip on microarray, primary screen, stem cell growth factor project, biochemical, small-molecule microarray, fluorescence 635/667 (AID 1087); conditions: higher = more signal;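 further: score merges spot fluorescence at 667nm with spot signal to noise ratio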
[11] = test system: PRMT1 (protein arginine N-methyltransferase 1); experiment: PRMT1 binders on small-molecule microarrays, primary screen, biochemical, small-molecule microarray, 635 nm fluorescence (AID 1088); conditions: small-molecule microarray binding, higher = more signal;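 further: binding of Prmt1 protein to compounds spotted on small-molecule microarray slides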
[12] = yeast growth modulation, basal conditions, primary screen, YJM789 clinical isolate, OD600, 24 h (AID 1089);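 further: growth of clinical yeast isolate S. cerevisiae YJM 789 seeded 1000 cells per well; test concentration not given here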; conditions: S. cerevisiae YJM789 growth, higher = more signal, called active from +8 up or from −8 down
[13] = fission yeast growth modulation, primary screen, strain 972, OD600, 24 h, no modulator (AID 1090);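 further: basal condition with compound alone and no growth modifier present; test concentration not given here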; conditions: S. pombe 972 growth, higher = more signal, called active from +8 up or from −8 down
[14] = S. cerevisiae growth modulation with rapamycin, primary screen, strain BY4716, OD600, 96 h (AID 1091); conditions: higher = more signal, called active from +8 up or from −8 down; further: test concentration not given here
[15] = biological target: Torsin-1A-interacting protein 2 (Homo sapiens) (UniProt Q8NFQ8); experiment: LULL1 binders on small-molecule microarray, primary screen, cell lysate, human LULL1 lysate, 635/667 nm fluorescence (AID 1092); conditions: hLULL1 lysate binding, 635 nm fluorescence, higher = more signal;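 further: probe is lysate of COS7 cells overexpressing human LULL1; score merges per-feature 667 nm fluorescence with signal-to-noise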
[16] = E. coli growth modulation, two-sided OD650, primary screen, E. coli filamentation project, strain DRC41, 24 h (AID 1093); conditions: OD650, 24 h, higher = more signal, called active from +8 up or from −8 down;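 further: MC1000 strain lacking acrAB efflux and sulA so SOS filamentation is blocked; test concentration not given here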
[17] = small-molecule microarray binders of probe aLefty2, primary screen, biochemical, biotinylated probe, 635/667 nm fluorescence (AID 1094); conditions: higher = more signal;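 further: score merges spot fluorescence near 667 nm with spot signal-to-noise ratio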
[18] = test system: Noggin (protein binding on small-molecule microarray); experiment: Noggin binders on small-molecule microarray, primary screen, biochemical, 635/667 nm fluorescence (AID 1095); conditions: 635 nm fluorescence, higher = more signal;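 further: score merges 667 nm feature fluorescence with signal to noise over triplicate slides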
[19] = biological target: Neurogenic locus notch homolog protein 3 (Homo sapiens) (UniProt Q9UM47); experiment: NOTCH3 binders on small-molecule microarray, primary screen, biochemical, 635/667 nm fluorescence (AID 1096); conditions: NOTCH3 binding, 635 nm fluorescence, higher = more signal
[20] = small-molecule microarray binders of probe aEGFR, primary screen, biochemical, biotinylated probe, 635/667 nm fluorescence (AID 1097); conditions: higher = more signal;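 further: probe is a biotinylated anti-EGFR antibody binding compounds printed on slides; score combines fluorescence near 667 nm and signal to noise of each spot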

Chain of Neurogenic locus notch homolog protein 3 (Homo sapiens) (Q9UM47 whole entry, looked up): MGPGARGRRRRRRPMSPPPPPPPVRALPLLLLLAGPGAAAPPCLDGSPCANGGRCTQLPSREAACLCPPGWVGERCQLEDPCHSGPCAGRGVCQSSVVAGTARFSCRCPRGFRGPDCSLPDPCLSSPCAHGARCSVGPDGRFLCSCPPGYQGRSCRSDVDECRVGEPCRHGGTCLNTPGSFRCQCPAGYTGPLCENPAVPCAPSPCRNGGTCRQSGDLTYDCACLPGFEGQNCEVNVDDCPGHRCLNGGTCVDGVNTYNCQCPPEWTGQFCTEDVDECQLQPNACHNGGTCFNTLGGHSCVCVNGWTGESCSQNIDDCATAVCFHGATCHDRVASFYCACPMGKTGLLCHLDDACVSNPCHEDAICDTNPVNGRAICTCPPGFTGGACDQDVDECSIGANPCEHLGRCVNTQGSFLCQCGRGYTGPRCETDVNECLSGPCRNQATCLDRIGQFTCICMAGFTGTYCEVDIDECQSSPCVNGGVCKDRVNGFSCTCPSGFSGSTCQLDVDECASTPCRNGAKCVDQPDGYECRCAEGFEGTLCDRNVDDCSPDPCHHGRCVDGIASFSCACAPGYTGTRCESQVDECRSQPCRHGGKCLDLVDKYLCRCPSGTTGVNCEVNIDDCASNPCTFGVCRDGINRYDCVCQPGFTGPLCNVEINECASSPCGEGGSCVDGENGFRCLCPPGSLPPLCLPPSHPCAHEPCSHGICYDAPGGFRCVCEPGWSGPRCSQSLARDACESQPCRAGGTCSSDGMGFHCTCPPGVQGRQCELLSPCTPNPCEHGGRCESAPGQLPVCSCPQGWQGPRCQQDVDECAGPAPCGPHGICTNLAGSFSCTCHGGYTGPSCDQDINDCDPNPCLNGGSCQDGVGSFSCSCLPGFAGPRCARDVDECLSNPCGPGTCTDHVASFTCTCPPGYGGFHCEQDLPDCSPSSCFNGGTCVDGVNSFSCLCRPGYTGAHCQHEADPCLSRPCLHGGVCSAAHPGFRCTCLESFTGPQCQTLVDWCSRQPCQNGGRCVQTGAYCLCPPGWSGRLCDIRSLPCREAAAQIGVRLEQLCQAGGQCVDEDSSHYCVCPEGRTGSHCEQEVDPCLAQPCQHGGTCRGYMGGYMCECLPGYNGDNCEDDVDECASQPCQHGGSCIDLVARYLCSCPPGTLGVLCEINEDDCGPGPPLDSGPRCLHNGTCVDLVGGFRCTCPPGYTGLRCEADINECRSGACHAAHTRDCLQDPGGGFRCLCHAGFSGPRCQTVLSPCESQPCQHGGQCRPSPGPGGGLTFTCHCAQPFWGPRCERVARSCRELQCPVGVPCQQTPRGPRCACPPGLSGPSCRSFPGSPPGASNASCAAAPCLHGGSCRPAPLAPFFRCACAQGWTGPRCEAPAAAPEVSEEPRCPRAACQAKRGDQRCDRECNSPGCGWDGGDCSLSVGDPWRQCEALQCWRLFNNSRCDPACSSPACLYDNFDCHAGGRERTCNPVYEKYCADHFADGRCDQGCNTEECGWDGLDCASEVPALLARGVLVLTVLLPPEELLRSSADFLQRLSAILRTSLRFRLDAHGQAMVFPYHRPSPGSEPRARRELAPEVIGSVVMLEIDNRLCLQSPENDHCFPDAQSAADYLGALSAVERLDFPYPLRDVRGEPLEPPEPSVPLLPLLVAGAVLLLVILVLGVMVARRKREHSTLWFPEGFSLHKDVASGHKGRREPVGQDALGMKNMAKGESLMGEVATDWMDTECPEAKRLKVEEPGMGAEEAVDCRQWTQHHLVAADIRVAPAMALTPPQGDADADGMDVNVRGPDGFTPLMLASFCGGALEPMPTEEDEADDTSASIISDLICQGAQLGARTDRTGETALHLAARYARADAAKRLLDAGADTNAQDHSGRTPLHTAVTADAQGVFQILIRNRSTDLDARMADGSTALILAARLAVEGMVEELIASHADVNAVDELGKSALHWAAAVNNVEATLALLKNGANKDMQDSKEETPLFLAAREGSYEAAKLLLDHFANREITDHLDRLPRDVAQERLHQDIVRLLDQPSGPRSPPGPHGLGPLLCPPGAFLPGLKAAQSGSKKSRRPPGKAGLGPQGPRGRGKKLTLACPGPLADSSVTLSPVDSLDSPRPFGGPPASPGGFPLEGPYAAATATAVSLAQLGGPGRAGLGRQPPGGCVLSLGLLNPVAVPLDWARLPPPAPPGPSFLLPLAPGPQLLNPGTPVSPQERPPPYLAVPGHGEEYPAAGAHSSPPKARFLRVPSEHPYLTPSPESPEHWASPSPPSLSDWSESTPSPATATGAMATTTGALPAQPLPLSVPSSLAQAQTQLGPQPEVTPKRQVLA
Chain of Torsin-1A-interacting protein 2 (Homo sapiens) (Q8NFQ8 whole entry, looked up): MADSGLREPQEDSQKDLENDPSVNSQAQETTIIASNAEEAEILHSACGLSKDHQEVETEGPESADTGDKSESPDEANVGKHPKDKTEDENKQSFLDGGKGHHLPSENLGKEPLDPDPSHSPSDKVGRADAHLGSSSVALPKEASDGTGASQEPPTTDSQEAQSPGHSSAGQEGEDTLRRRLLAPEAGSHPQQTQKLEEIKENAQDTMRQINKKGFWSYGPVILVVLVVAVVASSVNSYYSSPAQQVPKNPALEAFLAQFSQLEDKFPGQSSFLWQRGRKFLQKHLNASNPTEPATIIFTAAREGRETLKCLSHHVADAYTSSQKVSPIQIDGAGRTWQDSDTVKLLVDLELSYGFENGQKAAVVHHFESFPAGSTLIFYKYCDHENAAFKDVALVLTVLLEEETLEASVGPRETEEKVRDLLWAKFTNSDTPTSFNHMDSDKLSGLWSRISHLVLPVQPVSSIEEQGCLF
Chain of Pro-neuregulin-1, membrane-bound isoform (Homo sapiens) (Q02297 whole entry, looked up, the tested form may be a part, canonical isoform): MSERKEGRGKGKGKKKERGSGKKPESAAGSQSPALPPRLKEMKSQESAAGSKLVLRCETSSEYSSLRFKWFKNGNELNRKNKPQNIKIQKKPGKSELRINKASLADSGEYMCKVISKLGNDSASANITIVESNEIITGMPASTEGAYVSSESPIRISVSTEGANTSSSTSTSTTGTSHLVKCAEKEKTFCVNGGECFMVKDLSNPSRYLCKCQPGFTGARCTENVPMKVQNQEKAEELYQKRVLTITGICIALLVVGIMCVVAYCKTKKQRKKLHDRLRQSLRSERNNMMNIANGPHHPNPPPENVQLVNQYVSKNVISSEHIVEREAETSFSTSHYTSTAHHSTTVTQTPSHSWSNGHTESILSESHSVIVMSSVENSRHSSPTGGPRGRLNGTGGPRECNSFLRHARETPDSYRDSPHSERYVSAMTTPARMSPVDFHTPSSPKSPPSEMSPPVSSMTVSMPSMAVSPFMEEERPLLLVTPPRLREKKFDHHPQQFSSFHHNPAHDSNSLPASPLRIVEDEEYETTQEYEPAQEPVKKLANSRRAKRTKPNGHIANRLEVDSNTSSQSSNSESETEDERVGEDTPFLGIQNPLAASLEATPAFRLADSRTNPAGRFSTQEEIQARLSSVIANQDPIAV

| Compound | composite z-score [1] | composite z-score [2] | composite z-score [3] | composite z-score [4] | composite z-score [5] | composite z-score [6] | composite z-score [7] | z-score [8] | composite z-score [9] | composite z-score [10] | composite z-score [11] | z-score [12] | z-score [13] | z-score [14] | composite z-score [15] | z-score [16] | composite z-score [17] | composite z-score [18] | composite z-score [19] | composite z-score [20] |
| --- | --- | --- | --- | --- | --- | --- | --- | --- | --- | --- | --- | --- | --- | --- | --- | --- | --- | --- | --- | --- |
| CCOC(=O)C[C@H]1[C@H](OC(=O)c2cc3ccccc3oc2=O)[C@@H](NC(=O)c2ccccc2)c2cc(OCCCO)ccc2N1C(=O)c1ccc2ccccc2n1 | -0.408 | -0.373 | -0.0878 | 0.8 | 0.889 | 0.0325 | 1.18 | -0.757 (inactive) | 0.312 | -0.0346 | 0.258 | 0.157 (inactive) | -0.12 (inactive) | 0.0284 (inactive) | 0.852 | 0.368 (inactive) | -0.193 | 0.918 | 0.662 | -0.0828 |
| O=C1O[C@@H](c2ccccc2)[C@@H](c2ccccc2)N2[C@@H](c3ccccc3OCCO)[C@]3(C(=O)Nc4ccccc43)[C@@H](C(=O)Nc3nc4ccccc4s3)[C@H]12 | 0.0741 | 0.581 | 0.0566 | 0.841 | 1.15 | 2.01 | 1.26 | -1.26 (inactive) | 0.247 | -0.329 | 1.53 | 1.13 (inactive) | -0.205 (inactive) | 2.85 (inactive) | 3.22 | 1.26 (inactive) | -0.215 | 1.53 | 1.04 | 0.148 |
| COC(=O)[C@@]1(Cc2ccccc2)N=C(c2ccc(OCCCO)cc2)O[C@H]1c1ccccc1 | 0.348 | 0.0099 | 0.0243 | 0.531 | -0.165 | 1.5 | 0.939 | -2.3 (inactive) | -0.053 | -0.169 | 1.31 | -0.774 (inactive) | -1.99 (inactive) | 3.21 (inactive) | 2.05 | 1.55 (inactive) | 0.116 | 0.0302 | 0.107 | -0.123 |
| CC(C)OC(=O)C=C1C[C@@H](c2ccccn2)O[C@@H](c2ccccn2)O1 | -0.431 | -0.121 | -0.158 | 0.0234 | -0.538 | -0.13 | 1.27 | 0.805 (inactive) | -0.171 | -0.112 | 0.875 | -0.0723 (inactive) | 0.228 (inactive) | -1.36 (inactive) | 0.0473 | 0.0183 (inactive) | -0.224 | 1.25 | 0.0527 | 0.0494 |
| COCCOC(=O)N1C(=O)[C@@]2(c3cc(C#Cc4ccc(OC)cc4)ccc31)[C@H](c1ccc(OCCO)cc1)N1[C@H](c3ccccc3)[C@H](c3ccccc3)OC(=O)[C@H]1[C@@H]2C(=O)N1CCN(c2ncccn2)CC1 | -0.144 | 0.316 | -0.0113 | 0.397 | 0.926 | -0.318 | 1.13 | 0.598 (inactive) | 0.736 | 0.0176 | 1.55 | 2.92 (inactive) | 2.3 (inactive) | 7.54 (inactive) | 1.55 | 0.468 (inactive) | 0.127 | 1.06 | 1.08 | 0.178 |
| COc1ccc([Si](C)(C)[C@H]2[C@H](CC(=O)N3Cc4ccccc4C[C@H]3CO)O[C@@]3(C(=O)N(Cc4cccc(N5CCC5=O)c4)c4ccccc43)[C@@H]2C)cc1 | -0.26 | 0.479 | -0.07 | 0.726 | 0.793 | 0.871 | 1.29 | -2.41 (inactive) | 0.256 | -0.13 | 1.57 | -0.441 (inactive) | 0.716 (inactive) | 1.98 (inactive) | 2.26 | 0.192 (inactive) | -0.12 | 0.914 | 1.06 | 0.0478 |
| COc1ccc(CCNC(=O)[C@@]2(Sc3ccc(C)cc3)CC(=O)N(C3Cc4ccccc4C3)[C@@H]2c2ccc(CO)cc2I)cc1 | 0.538 | 0.0778 | -0.0558 | -0.183 | -0.813 | 1.54 | 0.948 | -0.518 (inactive) | 0.0627 | 0.0854 | 0.789 | 0.534 (inactive) | -2.75 (inactive) | 3.02 (inactive) | 1.99 | 0.171 (inactive) | 0.119 | -1.37 | -0.0239 | -0.172 |
| COc1cc(C(O)C2C=CC3C(=O)NC(=O)C3N2Nc2ccccn2)cc(OC)c1OC (stereo not given) | -0.184 | 0.299 | 0.0353 | 0.52 | 1.4 | 0.802 | 1.3 | 1.73 (inactive) | 0.0676 | -0.0618 | 1.06 | 0.175 (inactive) | 1.15 (inactive) | 0.42 (inactive) | 3.09 | -1.19 (inactive) | 0.0624 | 0.0228 | 0.158 | 0.0954 |
| C=CCOC(=O)[C@@H]1[C@H]2C(=O)O[C@H](c3ccccc3)[C@H](c3ccccc3)N2[C@H](c2ccc(OCCOC(=O)[C@H]3C[C@H]4C(=O)N5CCC[C@H]5C(=O)N4[C@H]3c3ccc(O)cc3)cc2)[C@@]12C(=O)Nc1ccc(I)cc12 | -0.493 | 0.942 | -0.0958 | 0.59 | 0.929 | 0.782 | 1.24 | -0.627 (inactive) | -0.0364 | -0.34 | 1.54 | 0.825 (inactive) | 0.267 (inactive) | 3.14 (inactive) | 1.95 | 0.553 (inactive) | -0.203 | 1.46 | 1.07 | -0.119 |
| COCCOC(=O)N1C(=O)[C@@]2(c3cc(C#CCC(C(=O)OC)C(=O)OC)ccc31)[C@H](C(=O)N1CCN(c3ncccn3)CC1)[C@H]1C(=O)O[C@H](c3ccccc3)[C@H](c3ccccc3)N1[C@@H]2c1ccccc1OCCO | -0.486 | 0.51 | 0.0247 | 0.86 | 1.32 | 0.841 | 1.27 | 0.131 (inactive) | 0.495 | -0.0346 | 1.55 | 1.59 (inactive) | 1.33 (inactive) | 6.3 (inactive) | 1.88 | 0.156 (inactive) | -0.0726 | 1.71 | 1.06 | 0.0537 |
| CC(C)C(=C=CC[C@@H](O)c1ccc(OCCO)cc1)C[C@@H](O)COCc1ccccc1 | -0.342 | 0.3 | -0.085 | -0.376 | -0.0534 | -0.849 | 0.449 | -1.74 (inactive) | -0.0716 | -0.0994 | 1.54 | -1.06 (inactive) | -1.09 (inactive) | -0.418 (inactive) | 1.93 | 1.14 (inactive) | -0.192 | 1.65 | 0.652 | -0.135 |
| CC(=O)NCCCC[C@@H]1NC(=O)[C@H]2C[C@@H](C(=O)NCCCCCCNC(=O)CS)[C@@H](c3ccc(O)cc3)N2C1=O | 0.993 | 1.42 | -0.0049 | 0.545 | -0.721 | 0.824 | 1.47 | 0.659 (inactive) | -0.555 | -0.108 | 1.15 | 1.2 (inactive) | 0.686 (inactive) | 0.983 (inactive) | 3.13 | 0.189 (inactive) | 0.0283 | -0.773 | -0.372 | -0.258 |
